# Measurements as given in PubChem BioAssay (NCI).
# Where “and” joins values, the source holds several entries; their conditions need not be identical. Equal values may be shown once. This is part of a sample that, as a whole, favours compounds with a hit. Of some 79,000 tested, about 15% had one in any assay. Calls of active or inactive are those of the source. Cut-off read from the data, not from the text of the source: active = growth inhibition above about 70%; inactive = the rest.
# Test: NCI Yeast Anticancer Drug Screen. Data for the cln2 rad14 strain (AID 165);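 note: 0% = growth equal to vehicle treated cultures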
# Details: S. cerevisiae cln2 rad14 strain, at 50.0 µM, stronger effect = higher value
# Method in brief: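 Yeast carrying cln2 and rad14 alterations (cell cycle control and DNA damage repair) were exposed to compounds. Growth inhibition was measured against vehicle-treated controls.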
row,Compound,growth inhibition
1,CC(Cc1ccc(O)cc1)NCC(O)c1ccc(O)c(O)c1 (stereo not given),0.55% (inactive)
2,O=c1[nH]cc(CCl)c(=O)[nH]1,25.9% (inactive)
3,CC1(C)C=C(NC(=O)N2CC2)C(C)(C)N1O,9.75% (inactive)
4,Cc1nnnn1C,-10.9% (inactive)
5,NNC(=O)c1ccc(N)cc1,6.05% (inactive)
6,Nc1ccccc1C(=O)O,8.6% (inactive)
7,Cc1c([N+](=O)[O-])cc(C(C)(C)C)c(O)c1[N+](=O)[O-],43.5% (inactive)
8,C=C(C)C(=O)OCC12CCC(C)=CC1OC1C(=O)C(OC(=O)C(=C)C)C2(C)C12CO2 (stereo not given),2.75% (inactive)
9,CN(C)CCc1ccc(O)cc1,5.55% (inactive) and -16.4% (inactive)
10,O=C(O)C(O)C(O)C(O)C(O)C(O)C(O)CO.[Cd] (stereo not given),19.4% (inactive) and 28.7% (inactive)
11,CN(C)CCN(C)C.[C-]#[O+].[C-]#[O+].[C-]#[O+].[C-]#[O+].[W+2],-51.1% (inactive)
12,C1CC2OC2CC1C1CO1 (stereo not given),-8.4% (inactive)
13,COCCCNP(=O)(OC(C)C)OC(C)C,5.8% (inactive)
14,[Be]=[Se],2.1% (inactive)
15,CC(C)(C[N+](=O)[O-])C[N+](=O)[O-],-19.1% (inactive)
16,Cc1cccc(-n2c(C)nc3ccccc3c2=O)c1C,-2.6% (inactive)
17,O=[N+]([O-])c1ccc(OCc2ccc(Cl)c(S(=O)(=O)F)c2)c(Cl)c1,-24.4% (inactive)
18,COc1ccc([N+](=O)[O-])cc1CNCCCl,-14.8% (inactive)
19,O=[N+]([O-])c1ccc(O)c(CBr)c1,18.6% (inactive)
20,CC12CCC3C(=CC=C4CC(O)CCC43C)C1CCC2=O (stereo not given),0.95% (inactive) and -45.7% (inactive)

row,Compound,growth inhibition
1,Cn1ccnc1C[N-]Cc1nccn1C.O=[N+]([O-])[O-].O=[N+]([O-])[O-].[Cu+2],24.4% (inactive)
2,CN(C)C(=O)C1(c2ccccc2)CCNCC1,1% (inactive)
3,O=C1[C@@H]2[C@H](C(=O)N1c1ccccc1)[C@H]1CC[C@H]2N1C(=O)c1ccccc1,2.75% (inactive)
4,O=C(O)c1ccc([As](=O)(O)O)cc1[N+](=O)[O-],1.7% (inactive)
5,CC(=O)CC(C)=O.CC(=O)CC(C)=O.CC(=O)CC(C)=O.[Mn],10.8% (inactive) and -53% (inactive)
6,Brc1ccc2nncc(N3CC3)c2c1,8.5% (inactive)
7,CCN(CCCl)c1ccc(NC(=O)c2cc(C(=O)NCCN(C)C)cc(C(=O)Nc3ccc(N(CC)CCCl)cc3)c2)cc1,2.95% (inactive)
8,COc1ccc2c(c1OC)C[C@@H]1c3c(cc4c(c3-2)OCO4)CCN1C,-14.6% (inactive)
9,NC(=O)Cc1ccc([As]=O)cc1 (stereo not given),21% (inactive)
10,COP(=O)(OC)C(=O)c1ccc(C)cc1,-36.8% (inactive)
11,O=C(C1CO1)C(Cl)(Cl)Cl (stereo not given),-8.2% (inactive)
12,C/C=C(\C)C(=O)N[C@@H](c1ccccc1)[C@@H](O)C(=O)OC1C[C@@]2(O)[C@@H](OC(=O)c3ccccc3)[C@@H]3[C@]4(OC(C)=O)CO[C@@H]4C[C@H](O)[C@@]3(C)C(=O)[C@H](OC(C)=O)C(=C1C)C2(C)C (stereo not given in full),16.9% (inactive)
13,Cc1cc(Cl)ccc1NC(=O)/C(CC(=O)CC(c1ccccc1)c1c(O)c2ccccc2oc1=O)=N\O (stereo not given),-37.6% (inactive)
14,O=C1C(=O)c2ccccc2C(O)=C1CN(CCCl)CCCl,-21.9% (inactive)
15,O=C1NC(=O)C2(O)NC(=O)NC2(O)N1 (stereo not given),-10.8% (inactive)
16,CC(=O)OC1(C(C)=O)CC2(c3ccccc3)OC1(c1ccccc1)c1ccccc12 (stereo not given),10.2% (inactive)
17,C/C1=N\NC(=O)c2ccccc2C(=O)N/N=C(\C)c2cccc1n2.O=[N+]([O-])[O-].[Zn+2],5.8% (inactive)
18,COP(=O)(OC)C(=O)c1ccccc1,-31.9% (inactive)
19,O=Cc1cn(CCCCCCCCCCCCn2cc(C=O)c3ccccc32)c2ccccc12,-5.55% (inactive)
20,C=C1CC2CC[C@@]34CC5O[C@@H]6C(O[C@H]7CC[C@H](CC(=O)OC8C(C)C9OC%10C[C@]%11(C[C@@H]%12O[C@]%13(CC(C)[C@@H]%14O[C@H](C(O)CC(O)CO)C[C@@H]%14O%13)CC(C)[C@@H]%12O%11)OC%10CC9O[C@H]8C[C@H]8OC(CC[C@@H]1O2)C[C@@H](C)C8=C)OC7[C@@H]6O3)[C@H]5O4 (stereo not given in full),83.7% (active)

# Test: NCI Yeast Anticancer Drug Screen. Data for the bub3 strain (AID 167)
# Details: S. cerevisiae bub3 mutant strain, at 50.0 µM, stronger effect = higher value
# Method in brief: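 Inhibition values come from growth of compound-treated mutant yeast normalised to vehicle-treated controls.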
row,Compound,growth inhibition
1,CC(Cc1ccc(O)cc1)NCC(O)c1ccc(O)c(O)c1 (stereo not given),-7.45% (inactive)
2,O=c1[nH]cc(CCl)c(=O)[nH]1,4.85% (inactive)
3,CC1(C)C=C(NC(=O)N2CC2)C(C)(C)N1O,34.8% (inactive)
4,Cc1nnnn1C,-19.1% (inactive)
5,NNC(=O)c1ccc(N)cc1,4.75% (inactive)
6,Nc1ccccc1C(=O)O,18.4% (inactive)
7,Cc1c([N+](=O)[O-])cc(C(C)(C)C)c(O)c1[N+](=O)[O-],27.1% (inactive)
8,C=C(C)C(=O)OCC12CCC(C)=CC1OC1C(=O)C(OC(=O)C(=C)C)C2(C)C12CO2 (stereo not given),-10.1% (inactive)
9,CN(C)CCc1ccc(O)cc1,2.85% (inactive) and -2.9% (inactive)
10,O=C(O)C(O)C(O)C(O)C(O)C(O)C(O)CO.[Cd] (stereo not given),4.6% (inactive) and -7.8% (inactive)
11,CN(C)CCN(C)C.[C-]#[O+].[C-]#[O+].[C-]#[O+].[C-]#[O+].[W+2],2.1% (inactive)
12,C1CC2OC2CC1C1CO1 (stereo not given),-17.1% (inactive)
13,COCCCNP(=O)(OC(C)C)OC(C)C,9.2% (inactive)
14,[Be]=[Se],-11.4% (inactive)
15,CC(C)(C[N+](=O)[O-])C[N+](=O)[O-],-1.7% (inactive)
16,Cc1cccc(-n2c(C)nc3ccccc3c2=O)c1C,-0.6% (inactive)
17,O=[N+]([O-])c1ccc(OCc2ccc(Cl)c(S(=O)(=O)F)c2)c(Cl)c1,20.7% (inactive)
18,COc1ccc([N+](=O)[O-])cc1CNCCCl,20.1% (inactive)
19,O=[N+]([O-])c1ccc(O)c(CBr)c1,13.9% (inactive)
20,CC12CCC3C(=CC=C4CC(O)CCC43C)C1CCC2=O (stereo not given),22.9% (inactive) and -11.6% (inactive)

row,Compound,growth inhibition
1,Cn1ccnc1C[N-]Cc1nccn1C.O=[N+]([O-])[O-].O=[N+]([O-])[O-].[Cu+2],-5.35% (inactive)
2,CN(C)C(=O)C1(c2ccccc2)CCNCC1,1.2% (inactive)
3,O=C1[C@@H]2[C@H](C(=O)N1c1ccccc1)[C@H]1CC[C@H]2N1C(=O)c1ccccc1,13.2% (inactive)
4,O=C(O)c1ccc([As](=O)(O)O)cc1[N+](=O)[O-],-3.6% (inactive)
5,CC(=O)CC(C)=O.CC(=O)CC(C)=O.CC(=O)CC(C)=O.[Mn],-3.1% (inactive) and 3.2% (inactive)
6,Brc1ccc2nncc(N3CC3)c2c1,-9.3% (inactive)
7,CCN(CCCl)c1ccc(NC(=O)c2cc(C(=O)NCCN(C)C)cc(C(=O)Nc3ccc(N(CC)CCCl)cc3)c2)cc1,-1.4% (inactive)
8,COc1ccc2c(c1OC)C[C@@H]1c3c(cc4c(c3-2)OCO4)CCN1C,-0.6% (inactive)
9,NC(=O)Cc1ccc([As]=O)cc1 (stereo not given),6.85% (inactive)
10,COP(=O)(OC)C(=O)c1ccc(C)cc1,15.9% (inactive)
11,O=C(C1CO1)C(Cl)(Cl)Cl (stereo not given),-15.2% (inactive)
12,C/C=C(\C)C(=O)N[C@@H](c1ccccc1)[C@@H](O)C(=O)OC1C[C@@]2(O)[C@@H](OC(=O)c3ccccc3)[C@@H]3[C@]4(OC(C)=O)CO[C@@H]4C[C@H](O)[C@@]3(C)C(=O)[C@H](OC(C)=O)C(=C1C)C2(C)C (stereo not given in full),21.4% (inactive)
13,Cc1cc(Cl)ccc1NC(=O)/C(CC(=O)CC(c1ccccc1)c1c(O)c2ccccc2oc1=O)=N\O (stereo not given),-29.1% (inactive)
14,O=C1C(=O)c2ccccc2C(O)=C1CN(CCCl)CCCl,30.8% (inactive)
15,O=C1NC(=O)C2(O)NC(=O)NC2(O)N1 (stereo not given),-22.4% (inactive)
16,CC(=O)OC1(C(C)=O)CC2(c3ccccc3)OC1(c1ccccc1)c1ccccc12 (stereo not given),-3.9% (inactive)
17,C/C1=N\NC(=O)c2ccccc2C(=O)N/N=C(\C)c2cccc1n2.O=[N+]([O-])[O-].[Zn+2],-38% (inactive)
18,COP(=O)(OC)C(=O)c1ccccc1,-23.8% (inactive)
19,O=Cc1cn(CCCCCCCCCCCCn2cc(C=O)c3ccccc32)c2ccccc12,7.35% (inactive)
20,C=C1CC2CC[C@@]34CC5O[C@@H]6C(O[C@H]7CC[C@H](CC(=O)OC8C(C)C9OC%10C[C@]%11(C[C@@H]%12O[C@]%13(CC(C)[C@@H]%14O[C@H](C(O)CC(O)CO)C[C@@H]%14O%13)CC(C)[C@@H]%12O%11)OC%10CC9O[C@H]8C[C@H]8OC(CC[C@@H]1O2)C[C@@H](C)C8=C)OC7[C@@H]6O3)[C@H]5O4 (stereo not given in full),91.1% (active)
